PubChem BioAssay (NCATS)
Results filed as inconclusive are left out. A call without a number means that no potency is given here. Calls of active or inactive are those of the source. Calls follow the shape of the dose curve; as a rule, active = well fitted inhibition curve with a large enough effect; inconclusive = small, poorly fitted or top-dose-only effect; inactive = no such curve, though single readings can be large or run the other way.

Assays:
[1] = tested on: Zika virus NS2B-NS3 protease (unlinked complex); assay: Primary screen GU Rhodamine qHTS for Zika virus inhibitors: Unlinked NS2B-NS3 protease assay (AID 1347159); also: nearly all actives have a fitted effect of over 60% in size
Method in brief: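 Percent inhibition came from the 15-min rise in Rhodamine110 fluorescence (1.5 microM substrate, ~15% conversion), normalized to no-inhibitor and no-enzyme wells and Hill-fitted. Unlinked protease, 25 nM, pH 8.0 Tris buffer; compounds up to 114 microM, 15-min preincubation.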

[2] = tested on: Zika virus NS2B-NS3 protease (linked construct); assay: Primary screen NINDS Rhodamine qHTS for Zika virus inhibitors (AID 1347160); also: nearly all actives have a fitted effect of over 55% in size
Method in brief: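 Rhodamine110-peptide cleavage (1.5 µM substrate) by 25 nM linked NS2B-NS3 enzyme at pH 8.0 (Tris, Tween 20), after 15 min RT preincubation with compounds; 15-min fluorescence change normalized to controls and Hill-fitted.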

SMILES | Potency [1] | Potency [2]
COc1cc(C2OCC3(O)C(c4ccc(O[C@@H]5O[C@H](CO)[C@@H](O)[C@H](O)[C@H]5O)c(OC)c4)OCC23O)ccc1O (stereo partly specified) | inactive | inactive
Cc1cccc(-c2nn3c(c2-c2ccnc4ccc(C(N)=O)cc24)CCC3)n1 | inactive | inactive
OC[C@H]1O[C@@H](OC[C@H]2O[C@@H](OCc3ccccc3)[C@H](O)[C@@H](O)[C@@H]2O)[C@H](O)[C@@H](O)[C@@H]1O | inactive | inactive
COc1ccc(O[C@@H]2O[C@H](CO)[C@@H](O)[C@H](O)[C@H]2O)cc1OC | inactive | inactive
Cc1occc(=O)c1O[C@@H]1O[C@H](COC(=O)CC(C)(O)CC(=O)O)[C@@H](O)[C@H](O)[C@H]1O (stereo partly specified) | inactive | inactive
C=C1CC[C@@]2(OC1)O[C@H]1CC3C4CC=C5C[C@@H](O[C@@H]6O[C@@H](C)[C@H](O)[C@@H](O)[C@H]6O)C[C@@H](O[C@@H]6O[C@H](C)[C@H](O)[C@H](O)[C@H]6O[C@@H]6O[C@@H](C)[C@H](O)[C@@H](O)[C@H]6O)[C@]5(C)C4CC[C@]3(C)[C@H]1[C@@H]2C (stereo partly specified) | inactive | inactive
Nc1ccc(-n2nc(C(F)(F)F)cc2C(F)(F)F)cc1 | inactive | inactive
CC1(C)CC[C@]2(C(=O)O[C@@H]3O[C@H](CO)[C@@H](O)[C@H](O)[C@H]3O)CC[C@]3(C)C(=CCC4[C@@]5(C)C[C@H](O)[C@H](O[C@@H]6OC[C@@H](O)[C@H](O)[C@H]6O)[C@@](C)(CO)C5CC[C@]43C)C2C1 (stereo partly specified) | inactive | inactive
